Measured values as given in PubChem BioAssay (NCI).
This is part of a sample that, as a whole, favours compounds with a hit. Of some 83,000 tested, about 20% had one in any assay.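 Step 1: grow cells in 96-well plates. Step 2: add test compound at a single concentration. Step 3: incubate 48 h. Step 4: record percent growth.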 A number with no mark means an inactive call. The source made the active and inactive calls.

Test system: UACC-62 melanoma
Test: NCI-60 one-dose screen, 48 h (100 = growth as untreated, 0 = no growth, -100 = all killed)
Settings: 10 µM unless noted
Method: Growth inhibition of the UACC-62 human tumor cell line is measured as a screen for anti-cancer activity. Cells are grown in 96 well plates and exposed to the test compound for 48 hours. Compounds are tested at a single concentration, which is 10^-5 M for most compounds. The reported endpoint is percent growth (GI% or GIPRCNT), where numbers from 0 - 100% represent growth inhibition, and numbers from -100% - 0 represent cell death. For example, a value of 40 represents 60% growth inhibition. A value of 0 means no net growth occurred over the course of the experiment. A value of -40 indicates 40% of cells at the beginning of the experiment died by the end of the experiment. A value of -100 means all cells are dead at the end of the experiment.
NCI-60 Human Tumor Cell Lines Screen was performed using the standard one-dose NCI protocol, which is described in more detail at https://dtp.cancer.gov/discovery_development/nci-60/default.htm.
Compounds with GIPRCNT values below 10 were considered active. Activity score was based on GIPRCNT using the following formula: […]
Score is 0 for GIPRCNT values of 100 or above, 50 for GIPRCNT values of 0, and 100 for GIPRCNT values of -100.

SMILES	growth
O=C(Cc1ccccc1[N+](=O)[O-])c1ccc2c(c1)OCO2	88.8%
CC(=O)N1CCN(CCNC(=O)n2cc(-c3ccncc3)c(-c3ccc(O)c(Cl)c3)n2)CC1	91.3%
C=C(C)[C@@H]1CC[C@]2(COC(=O)c3ccccc3C(=O)O)CC[C@]3(C)[C@H](CC[C@@H]4[C@@]5(C)CCCNC(C)(C)[C@@H]5CC[C@]43C)[C@@H]12	75.6%
O=C1c2ccccc2CCc2ccccc21	95.6%
COc1cc(/C=C/C(=O)c2ccc(F)cc2)ccc1OCCCCOc1cc2c(cc1OC)C(=O)N1CCCC1C=N2 (stereo not given)	-86% (active)
COC(=O)C(C(=O)OC)C(Br)C(Br)C(Br)c1ccccc1 (stereo not given)	80.9%
COc1cc(NC(=O)CSc2nc3ccc(Cl)cc3c(=O)n2-c2ccc(F)cc2)cc(OC)c1OC	71.3%
C=CC1CN2CCC1CC2C(O)c1ccnc2ccc(OC)cc12 (stereo not given)	100%
Oc1ccc(Br)cc1/C=N/NC(=S)NC12CC3CC(CC(C3)C1)C2	30.1%
COc1ccc(C(=O)N2N=C(c3ccc(Br)cc3)CC2c2cn(-c3ccccc3)nc2-c2ccccc2)cc1 (stereo not given)	74.7%
COc1ccc(C2CC(=O)c3c(O)cc(OC4OC(COC5OC(C)C(O)C(O)C5O)C(O)C(O)C4O)cc3O2)cc1O (stereo not given)	111%
COc1ccc(-c2nc(N)n(C(=S)Nc3ccccc3)n2)cc1	98%
Cc1cc2c(-c3nc4ccccc4n3C)c(O)c(O)cc2c(O)c1-c1c(C)cc2c(-c3nc4ccccc4n3C)c(O)c(O)cc2c1O	28.9%
COC(=O)/C=C/c1cc(O)c2oc(-c3ccc(O)c(O)c3)c(C(=O)OC)c2c1	36.6%
COc1cccc2c1nc1cccc(OC)c1[n+]2[O-]	39.6%
COc1ccc(-c2nc(SCC(C)C)nc(Nc3ccc(C(=O)O)cc3)c2C#N)cc1	99.3%
CCCOC(=O)c1c(C)n(C)c2scc[n+]12	84%
O=C(/C=C1\C(=O)N(Cc2ccc([N+](=O)[O-])cc2)c2ccccc21)c1ccc(OCCN2CCCC2)cc1	85.8%
CCOC(=O)c1c(C)oc2ncnc(Nc3ccc(C(=O)NCCc4ccccc4)cc3)c12	95%
CC1(C)NCCC[C@]2(C)[C@H]3CC=C4[C@@H]5C[C@](C)(COC(=O)c6ccccc6C(=O)O)CC[C@]5(C)CC[C@@]4(C)[C@]3(C)CC[C@@H]12	88.2%

SMILES	growth
COC(c1ccccc1)C(Br)C(=O)c1ccccc1 (stereo not given)	84.9%
CC(=O)OCC1O[C@@H](OC(C)=O)[C@@H](NC(=O)NS(=O)(=O)c2ccccc2)C(OC(C)=O)[C@@H]1OC(C)=O (stereo not given in full)	101%
CC(=O)Nc1nc(C)c(C(=O)N/N=C/c2cccs2)s1	80.1%
CCC1(CC)C(OC)NC(Br)=C(C#N)C1(C#N)C(N)=O (stereo not given)	99.5%
CC(=O)c1cc(Nc2cc(C)nc(N)n2)cc(C(C)=O)c1	93.7%
[N-]=[N+]=Nc1ncc(-c2ccc(C(F)(F)F)cc2)c(NC2CCCCCC2)n1	25.5% [100 µM]
CCCCCc1ccnc(CC(=O)c2ccc(OC)cc2)c1	89.5%
N=c1c2c(=O)n3c(nc2nc2sc4ccc(Cl)cc4n12)-c1ccccc1Sc1ccccc1-3	-26% (active)
O=c1c(N=Nc2nccs2)c(-c2ccccc2)[nH]n1-c1nc(-c2ccccc2)cs1	12.3%
CC1=C(C)C[C@]2(C(=O)O[C@H]3CCCC[C@@H]32)[S@](=O)C1	104%
CCC(CCCN1C(=O)c2ccccc2C1=O)Nc1cc(OC)cc2c(C)ccnc12 (stereo not given)	69.5%
CC1=C(C)C(=O)C(C(C)C2=C(C)C(=O)C(C)=C(C)C2=O)=C(C)C1=O	85%
N#Cc1c(N)nc(Nc2nc3ccccc3[nH]2)nc1-c1ccc(Cl)cc1	113%
Nc1cc2c(cc1Br)[nH]c(=O)c1ccccc12	73.4%
COc1ccc(OC)c(Cn2cc3c(c2)-c2oncc2CC3)c1	53%
O=S(=O)(O)CCI	101%
COc1ccc2cn3c4ccc(O)cc4[nH]c(=O)c3c2c1	34.9%
COc1nc(OC)nc(-c2cc(-c3cc(OC)c(OC)c(OC)c3)no2)n1	97.6%
CC(=O)N1CCN(CCNC(=O)n2cc(-c3ccncc3)c(-c3cc(O)cc(Cl)c3)n2)CC1	27.8%
N#Cc1ccc(OCc2nc(N)nc(N)c2-c2ccc(Cl)c(Cl)c2)cc1	12.2%
